# p53 reactivation: restores transcriptional activity of mutant p53 | H1299 p53-A138V BP100-luciferase reporter, luminescence, 24 h | AID 504706 | actives 0.063% (n = 320,000) | Potency, µM (series often up to 92.2 µM), for the others: at the top dose activity change, positive = activation, most hits filed as activators; note: potency is the fitted concentration of half-maximal effect; % of control where 0% means no effect; nearly all actives have a fitted effect of over 45% in size
#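 p53-null H1299 cells stably carrying temperature-sensitive p53-A138V and a BP100-luciferase reporter were pinned with compounds (4-point, 1:5 series) and held 24 hrs at 37 deg C. Luminescence was read 10 min after detection reagent.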
# BRCA1 expr act: BRCA1 expression activation. MCF7-BRCA1-FFLuc reporter, luminescence, 48 h; response scale: scaled: vehicle 0%, 10 µM genistein 100%. AID 624202. Potency, µM (highest dose often 46.1 µM), inactives show at the top dose activation, actives largely listed as activators. actives 1.1% (n = 380,000); note: potency is the fitted concentration of half-maximal effect; nearly all actives have a fitted effect of over 80% in size
#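 Quantitative HTS in MCF7 cells stably reporting BRCA1 expression via firefly luciferase. Compound treatment lasts 48 h at 37 °C in phenol-red free MEM. Activation is expressed relative to genistein at 10 microM and DMSO.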
# Nrf2 activator: activators of Nrf2 (ARE) signaling; AREc32 ARE-luciferase reporter (MCF7-derived line), luminescence, 24 h; Potency, µM (titrated, usually from 46.1 µM), without a hit: top-dose activation, most hits filed as activators; actives 0.31% (n = 410,000); note: potency is the fitted concentration of half-maximal effect; % of control where 0% means no effect; nearly all actives have a fitted effect of over 65% in size
#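 Nrf2 activation is followed as ARE-luciferase induction in the AREc32 line after one day of compound treatment; luminescence is read with Steady-Glo.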
# A549 tox: kills or reduces viability of A549 cells in Nrf2 counter-screen | Potency, µM (doses to about 46 µM), without a hit: top-dose activity change, negative = cytotoxicity, actives largely listed as inhibitors | A549 ARE-Fluc cells, CellTiter-Fluor viability, 18-24 h | actives 0.16% (n = 390,000) | AID 504648; note: potency is the fitted concentration of half-maximal effect; % is set by controls: 0 for no effect and ±100 for the full control effect
#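 Cytotoxicity counterscreen: CellTiter-Fluor fluorescence was measured in A549 ARE_Fluc cells after 18-24 h of compound exposure in a concentration series. The subsequent BugLite luminescent read reports ARE-luciferase activity.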
# IL2 activator: IL-2 activation; IL-2 activation reporter assay, cell-based qHTS; stimulated with anti-CD3/CD4/CD28 beads; in transgenic mouse T cells; activation, % (series mostly up to about 46 µM); actives 0.065% (n = 360,000); in the data active = activation above about 50%; inconclusive = mostly about 30% to 49%; note: 0% is about no effect
#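 Using fluorescent plate cytometry, EGFP and DsRed are detected in transgenic mouse T cells stimulated 18 h at 37 degrees C with antibody-coated beads after 60 min compound pretreatment.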
# Nrf2 inh: inhibitors of Nrf2 signaling; A549 ARE-Fluc reporter, luciferase luminescence, 18-24 h; Potency, µM (titrated, usually from 46 µM), without a hit: top-dose activity change, negative = inhibition, usual class: inhibitors; actives 2.1% (n = 360,000); AID 504444; note: potency is the fitted concentration of half-maximal effect; % is set by controls: 0 for no effect and ±100 for the full control effect; nearly all actives have a fitted effect of over 60% in size
#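 Nrf2 function is reported as luminescence of an ARE-controlled luciferase in A549 cells. Compounds were tested at several concentrations, and a CellTiter-Fluor read on the same wells flagged cytotoxicity.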
# Active calls of the source: *; ? = inconclusive; nt = not tested or not shown; ! = repeats disagree; [ ] = remark or other dose. Sampled rows, rich in hits. Any-hit rate of the full collection: about 3.2%. Unless noted, calls come from the whole dose curve; as a rule, active = well fitted curve in the direction sought with a large enough effect; inconclusive = small, poorly fitted or top-dose-only effect, or another doubt; inactive = no such curve, though single readings can be large; an effect the other way counts as inactive or inconclusive.
SMILES,p53 reactivation,BRCA1 expr act,Nrf2 activator,A549 tox,IL2 activator,Nrf2 inh
CCNC(=S)N(CCc1c(C)[nH]c2ccc(C)cc12)Cc1cc(OC)c(OC)c(OC)c1,-6.6%,-35.9%,2.5%,-29.6%,-2.9,18.4µM*
CCOC(=O)c1sc(NC(=O)c2ccc(S(=O)(=O)N3CCCCC3)cc2)nc1-c1ccccc1,-10.5%,-36.5%,-0.1%,-5.1%,-2.6,23.1µM*
Cc1ccc(NCC(=O)Nc2ccc(F)c(Cl)c2)cc1S(=O)(=O)N1CCOCC1,nt,-54.8%,4.1%,nt,-3.7,nt
CCOc1cc(CNC(=O)c2ccccc2NC(=O)c2nsc3ccccc23)ccc1OC,nt,nt,13.9%,-0.3%,nt,nt
CC(NC(=O)COC(=O)/C=C/c1ccco1)c1ccccc1 (stereo unspecified),6.0%,-14.8%,12.6µM*,-9.1%,0.2,16.0%
CC(=O)c1cccc(NC(=O)c2ccc3c(c2)CCCC3)c1,?,3.55µM*,2.8%,-9.6%,7.7,?
COC(=O)c1sccc1S(=O)(=O)N(CC(=O)NCc1ccc(F)cc1)c1ccc(C)c(C)c1,nt,nt,3.6%,-2.8%,nt,-4.3%
Cc1ccsc1C(=O)N(c1nc2ccccc2s1)c1c(C)cccc1C,-9.8%,-4.0%,-0.3%,-7.3%,10.0,18.4µM*
COC1=CC(=O)c2ccccc2C1=O,-23.9%,-87.9%,-2.9%,?,-0.3,23.1µM*
CCc1ccccc1-n1c(C)nc2cc(C(=O)NCCc3ccc(Cl)cc3)ccc21,nt,nt,-0.5%,-12.2%,nt,nt
COc1cccc(N2CCN(C(=O)Cn3cnc4onc(-c5ccc(F)cc5)c4c3=O)CC2)c1,nt,-10.5%,2.0%,3.4%,nt,16.4µM*
C=CCC[C@H](Cc1ccc(F)cc1)C(=O)OC[C@@H](C)NC(=O)[C@@H](CC=C)CC(=O)N[C@@H](CO)Cc1ccccc1,1.1%,-3.5%,5.4%,-1.9%,-0.3,-9.1%
O=C(Cc1cccs1)Nc1ccc(N2CCOCC2)cc1,?,7.94µM*,2.3%,-4.9%,0.1,?
Cc1cccc(N2CCN(C(=O)Cn3ccc4ccccc4c3=O)CC2)c1C,5.3%,-13.8%,-0.2%,-4.9%,-3.6,17.8µM*
COc1ccc(C(NC(C)=O)c2cc(Cl)c3cccnc3c2O)cc1 (stereo unspecified),nt,-77.8%,0.5%,-11.5%,-0.6,?
Cc1ccc(C)c(NC(=O)c2ccc3nc(CCc4ccccc4)oc3c2)c1,nt,38.9%,6.4%,1.1%,nt,nt
CC1=CC(C)(C)N=C(Nc2ccc(C)cc2)S1,?,12.6µM*,4.7%,-4.1%,0.5,?
COc1ccc(C(=O)CC2(O)C(=O)N(CCc3ccccc3)c3ccc(Br)cc32)cc1OC (stereo unspecified),nt,nt,5.8%,?,nt,23.1µM*
CSc1nsc(N/N=C/c2ccc3c(c2)OCO3)c1C#N,?,3.98µM*,5.8%,0.1%,0.2,4.1%
CNc1sc(C(=O)c2ccc(F)cc2)c(N)c1-c1nc2ccccc2s1,?,42.3%,11.2µM*,-18.4%,-2.0,11.4%
N#Cc1ccccc1CN1C(=O)c2ccccc2Sc2ccc(C(=O)OCc3ccco3)cc21,nt,1.6%,3.8%,11.9%,nt,nt
CCOC(=O)c1ccc(NS(=O)(=O)c2ccc3c(c2)CCCN3C(C)=O)cc1,-21.6%,-28.3%,-0.2%,-15.7%,-0.5,?
CC(C)CC(NC(=O)CCC(=O)OCC(=O)[C@@]1(O)CCC2[C@@H]3CCC4=CC(=O)C=C[C@]4(C)C3[C@@H](O)C[C@@]21C)C(=O)O (stereo partly specified),-0.1%,-1.7%,0.1%,-11.5%,1.0,?
Brc1ccccc1-c1nnc(CSc2nncn2-c2ccccc2)o1,-1.3%,37.2%,2.6%,-0.4%,-1.4,-3.7%
O=C(NCCOc1ccccc1Cl)c1cc(F)c(F)cc1Cl,?,7.08µM*,2.3%,-10.5%,0.1,?
SMILES,p53 reactivation,BRCA1 expr act,Nrf2 activator,A549 tox,IL2 activator,Nrf2 inh
Cc1ccc(NC(=O)CSc2ncnc3ccccc23)cc1S(=O)(=O)N1CCOCC1,10.9%,-41.6%,14.6%,-7.9%,-5.5,23.1µM*
Cc1[nH]n(-c2ccccc2)c(=O)c1C(=O)c1ccc([N+](=O)[O-])cc1,1.0%,0.0%,0.0%,-8.5%,-1.3,?
COc1ccc(C2=Nn3c(nnc3-c3cccc(OC)c3)SC2)cc1,nt,nt,nt,?,nt,-16.4%
CNC(=O)c1ccsc1NC(=O)c1ccc(S(=O)(=O)N2CCCc3ccccc32)cc1,-3.0%,-65.0%,-0.5%,-10.1%,-4.1,18.4µM*
Cc1c(C(=O)Nc2nnc(C(F)(F)F)s2)oc2ccccc12,29.2%,2.1%,6.7%,-2.5%,-2.2,19.8%
CC(=O)Nc1ccc(C=CC=Cc2cccc([N+](=O)[O-])c2)cc1,nt,5.01µM*,?,-7.1%,-7.0,6.9%
Cc1csc2nc(COc3ccccc3NC(=O)c3ccc(C(C)(C)C)cc3)cc(=O)n12,nt,12.9%,0.3%,-1.9%,nt,15.3%
CC(C)c1ccc(NC(=O)CN2C(=O)c3cccc4cccc2c34)cc1,nt,nt,0.7%,19.5%,nt,nt
COc1ccc(CN2CCN(S(=O)(=O)c3ccc(NC(C)=O)cc3)CC2)cc1,2.7%,7.3%,-1.0%,-12.3%,-4.2,16.4µM*
Brc1cccc[n+]1CCCCCC[n+]1ccccc1Br,nt,-12.5%,nt,nt,nt,nt
O=C(Nc1cccc(S(=O)(=O)N2CCCCCC2)c1)C1CCN(C(=O)c2ccc(F)cc2)CC1,2.4%,-44.6%,-0.3%,-3.6%,-1.3,25.9µM*
Cc1nc(-c2ccc(F)cc2)c(CC(=O)Nc2ccc(C)c(S(=O)(=O)N3CCOCC3)c2)s1,-7.8%,-42.0%,-0.8%,-5.6%,-3.3,18.4µM*
Cc1cc(C)nc(N/N=C/c2ccccc2)n1,10.2%,93.5%,0.3%,-12.8%,-4.0,?
CCc1cc2c(N3CCN(c4ccccc4)CC3)ncnc2s1,-4.7%,-55.6%,0.2%,-10.0%,-0.7,18.4µM*
Cc1ccc(CNCc2c(C(=O)O)n(Cc3ccc(C)cc3)c3cc(C)ccc23)cc1,nt,-75.2%,-1.5%,?,nt,?
Nc1cccc(S(=O)(=O)N2CCOCC2)c1,nt,-8.7%,nt,1.6%,nt,?
COc1ccc(N2CCN(C(=O)C3CCN(S(=O)(=O)c4cccs4)CC3)CC2)cc1,-2.2%,0.0%,0.2%,0.4%,-2.4,?
Cc1ccc2oc(=O)c(/C=C(\O)c3cccs3)nc2c1,?,?,15.8µM*,0.5%,-2.0,?
Cc1cc(OC(C)C(=O)N2CCN(c3ccc(F)cc3)CC2)c2c(C)c(C)c(=O)oc2c1 (stereo unspecified),-9.0%,0.1%,-0.9%,-17.7%,-3.9,25.9µM*
